Shown are actives, neighbours in structure and some others; about 1.1% of the full set was active somewhere.
MOR-DOR ag – OPRM1-OPRD1 heterodimerization agonism. P35372+P41143. cells, luminescence. activation, % at 9.3 µM. hit rate 0.3% among 340,000. AID 504326
MOR-DOR inv ag – mu-delta opioid heterodimer inverse agonism. inhibition, % at 9.3 µM. cell-based MOR-DOR heterodimer luminescence. hit rate 0.21% among 340,000. P35372+P41143; in the data active means inhibition above about 22%, passing the limit was not always enough
HTR5A inv ctr – counter-screen for OPRM1-OPRD1 inverse agonists: human HTR5A inverse agonism; hit rate 0.083% among 340,000; inhibition, % at 9.3 µM; AID 504634; HTR5A cell line, luminescence; in the data active means inhibition mostly above about 23%, no sharp cut-off; inactive means mostly below about 18%
Target sequence (P47898 whole entry, looked up): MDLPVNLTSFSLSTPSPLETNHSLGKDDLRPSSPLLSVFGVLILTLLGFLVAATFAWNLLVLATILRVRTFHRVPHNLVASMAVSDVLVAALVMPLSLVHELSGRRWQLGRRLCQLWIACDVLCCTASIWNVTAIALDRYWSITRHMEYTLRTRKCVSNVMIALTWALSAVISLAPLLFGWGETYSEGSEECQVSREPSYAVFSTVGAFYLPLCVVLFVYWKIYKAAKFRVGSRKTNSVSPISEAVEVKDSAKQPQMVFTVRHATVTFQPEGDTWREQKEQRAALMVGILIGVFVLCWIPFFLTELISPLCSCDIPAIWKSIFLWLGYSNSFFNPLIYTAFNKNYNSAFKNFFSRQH
HTR5A ag – HTR5A agonism, opioid heterodimer counter-screen; P47898; HTR5A agonist assay, luminescence, cell-based; activation, % at 9.3 µM; hit rate 0.61% among 340,000; AID 504692; in the data active means activation mostly above about 9.5%, no sharp cut-off; inactive means mostly below about 7.6%
OPRM1-D1 ag cf – confirmation of human OPRM1-OPRD1 heterodimerization agonists; shares compounds with MOR-DOR ag; cells, MOR-DOR heterodimerization, luminescence complementation; activation, % at 9.3 µM; hit rate 45% among 830
HTR5A ag counter – HTR5A agonism, opioid heterodimer counter-screen; shares compounds with MOR-DOR ag; HTR5A agonist counterscreen, cell luminescence; activation, % at 9.3 µM; hit rate 8% among 830; AID 504905; in the data active means activation above about 17%
A number is an active result; . = inactive; / = not tested or not shown. Unless noted, no stated cut-off is given here; in the data, active means activation above about 18%; inactive means the rest.

SMILES	MOR-DOR ag	MOR-DOR inv ag	HTR5A inv ctr	HTR5A ag	OPRM1-D1 ag cf	HTR5A ag counter
CN1C2C=C(N(CCc3c[nH]c4ccccc34)C(=O)c3ccc(Cl)cc3)CC1CC2 (stereo not drawn)	100	.	.	.	138	.
CN(C)c1ccc(/C=N/NC(=O)c2ccc(NC(=O)c3ccccc3)cc2)cc1	19	.	.	.	34	20
COCC(=O)OC1CCn2c1nc1c2C(=O)C(C)=C(NC(C)=O)C1=O (stereo not drawn)	22.6	.	.	.	.	.
CCOC(=O)C1(CC2CC2)CCN(Cc2cnc(-c3ccccc3C)nc2)CC1	79	.	.	.	72	.
CC(C)(C)C1CCC(CN2CCC(CN3C(=O)C(=O)NC[C@@H]3Cc3ccccc3)CC2)CC1 (stereo partly drawn)	.	.	.	.	/	/
COc1ccc(C2C(C#N)=C(N)N(c3sc4c(c3C#N)CCCC4)C3=C2C(=O)CC(C)(C)C3)cc1 (stereo not drawn)	87.8	.	.	.	211.0	.
COc1ccc(CN2CCc3c([nH]c4ccccc34)C2)c(OC)c1C	69.5	.	.	.	38.2	.
CCOC(=O)C1(CC2CCCCO2)CCN(Cc2cc(F)ccc2-n2cccn2)CC1 (stereo not drawn)	61	.	.	.	66	.
CCOC(=O)C1=C(C)N(Cc2ccccc2)C(=O)NC1c1ccccc1OS(=O)(=O)c1ccccc1[N+](=O)[O-] (stereo not drawn)	65.2	.	.	.	.	.
CCOC(=O)C1(CC2CC2)CCN(Cc2cc(Cl)c(O)c(OC)c2)CC1	.	.	.	.	/	/
CC[C@]12C(=O)N(C)C[C@H]([C@@H]3C(=O)N(Cc4ccccc4)C(=O)[C@@H]31)N2C(=O)c1ccc(Br)cc1	.	.	.	.	/	/
Cc1ccc(-c2nnc(SCC(=O)N/N=C/c3ccc(C)s3)n2-c2ccc(C)cc2)cc1	18.0	.	.	.	.	.
Nn1c(-c2ccccc2Cl)nnc1-c1ccccc1Cl	18	.	.	.	.	.
COC(=O)C1=C(C)N(Cc2ccccc2)C(=NCc2cccc(C(F)(F)F)c2)N[C@H]1c1cccc(C(F)(F)F)c1	45	.	.	.	.	.
COc1ccc(CC(=O)N/N=C/c2sccc2C)cc1	.	.	.	.	/	/
CN(C)C(CNC(=O)c1ccc(Cl)c(S(=O)(=O)N2CCCCCC2)c1)c1ccccc1 (stereo not drawn)	36	.	.	.	.	.
COc1cc2c(cc1OC)C(c1cccc(OC)c1OC)CC(=O)N2 (stereo not drawn)	.	.	.	.	/	/
Cc1ccc(CCNC(=O)C2CCC(=O)N2Cc2ccc(F)cc2)cc1 (stereo not drawn)	.	.	.	.	/	/
COc1ccc(CN(C(=O)c2oc3ccc(F)cc3c2C)C2CCS(=O)(=O)C2)cc1 (stereo not drawn)	.	.	.	.	/	/
CCc1cc2ccc(OC)cc2nc1SCC(=O)Nc1cc(C)on1	22	.	.	.	.	20
CC(C)c1ccc(NC(=O)N(CCc2nc3ccccc3[nH]2)C2CCCC2)cc1	25	.	.	.	37	.
O=C(CSc1ccsc1[N+](=O)[O-])Nc1cc(F)ccc1F	.	.	.	.	/	/
CN1CCN(c2ccc(NC(=O)COc3ccc4ccccc4c3)cc2)CC1	.	.	.	.	/	/
O=C(CN1C(=O)c2ccccc2C1=O)NC1CCC(O)CC1 (stereo not drawn)	.	.	.	.	/	/
Cn1cc([N+](=O)[O-])c(C(=O)N2CCCCCC2)n1	.	.	.	.	/	/
SMILES	MOR-DOR ag	MOR-DOR inv ag	HTR5A inv ctr	HTR5A ag	OPRM1-D1 ag cf	HTR5A ag counter
Cc1ccccc1NP1(=O)OCCCN1Cc1ccccc1Cl (stereo not drawn)	30	.	.	.	.	.
O=C(c1sc2ccccc2c1Cl)N(Cc1ccccc1Cl)C1CCS(=O)(=O)C1 (stereo not drawn)	52	.	.	.	18	.
COCCn1c(N)c(C(=O)NS(=O)(=O)c2ccc(C)cc2)c(=O)[nH]c1=O	.	.	.	11	/	/
CCCCCOC(=O)Cn1c(=O)oc2ccccc21	.	.	.	.	/	/
COc1cccc(CN(C)C(=O)c2cccc(NC(=O)CC3SC(N4CCCCC4)=NC3=O)c2)c1OC (stereo not drawn)	.	.	.	.	/	/
CC(C)n1ncc2c(C(=O)Nc3cccc(C#N)c3)cc(C3CC3)nc21	184	.	.	.	216	.
CCOC(=O)C1(CCOc2ccccc2)CCN(Cc2cnc(SC)nc2)CC1	32	.	.	.	.	.
CNC(=S)NNC(=O)CCn1nc(C)c(Br)c1C	.	.	.	.	/	/
COCCn1c(N)c(Sc2ccc(C)cc2)c(=O)[nH]c1=O	.	.	.	.	/	/
COc1cccc(C(=O)OCC(=O)N2CCC(Cc3ccccc3)CC2)c1OC	.	.	.	.	/	/
NC(=O)C1CCN(C(=O)NC2CC(=O)N(c3ccc4c(c3)OCCO4)C2)CC1 (stereo not drawn)	.	.	.	.	/	/
CC(C)[C@H](NC(=O)c1ccccc1)C(=O)OCC(=O)Nc1ccc(S(=O)(=O)N2CCOCC2)cc1	.	.	.	.	/	/
COC(=O)[C@@]12CCCCN1[C@H](c1ccc(-c3ccc4c(c3)OCO4)cc1)[C@H]1C(=O)N(C)C(=O)[C@H]12	.	.	.	.	/	/
Cc1cc(N2CCN(c3ccc([N+](=O)[O-])c4cccnc34)CC2)c2ccccc2n1	36.0	.	.	.	52.5	.
Fc1ccc(/C=C\c2nccc3c2[nH]c2ccccc23)cc1	19.1	.	.	.	33.0	37.0
COc1ccc(CN2CCN(CC(O)Cn3c4ccccc4c4ccccc43)CC2)cc1 (stereo not drawn)	21	.	.	.	24	.
Cc1ccc(CSCC(=O)N/N=C/c2sccc2C)cc1	89	.	.	.	180	.
COc1ccc(-n2c(Cc3cccn3C)nnc2SCC(=O)Nc2cccc(OC)c2)cc1	.	.	.	.	/	/
COc1cccc(C2N(c3ccccc3)CCN2c2ccccc2)c1OC	.	.	.	.	/	/
O=C1N[C@@H](Cc2ccccc2)COC(=O)[C@@H](Cc2ccc(F)cc2)CC/C=C/C[C@H]1CC(=O)N(CCO)Cc1ccccc1	.	.	.	.	/	/
CC(=O)c1ccc(NC(=O)Nc2ccc3c(c2)N(C)C(=O)CS3)cc1	50	.	.	.	120	.
COc1ccccc1N1CCN(C(=O)C2CCN(C(=O)c3cccc(Cl)c3)CC2)CC1	.	.	.	.	/	/
Cc1nnc(SC(C)C(=O)NC2CCCCC2)[nH]c1=O (stereo not drawn)	.	.	.	.	/	/
CCCn1c(N)c(C(=O)CSc2nncs2)c(=O)[nH]c1=O	.	.	.	.	/	/
O=C1[C@H](Oc2ccccc2)[C@@H](c2ccccc2)N1c1ccncc1	.	.	.	9.4	/	/
O=C(c1sc2ccccc2c1Cl)N(Cc1ccccc1)C1CCS(=O)(=O)C1 (stereo not drawn)	29	.	.	.	27	.
CCc1cc2cc(C)c(C)cc2nc1SCC(=O)Nc1cc(C)on1	.	.	.	.	/	/

Screening data (PubChem BioAssay)
